Sampled rows, rich in hits. Any-hit rate of the full collection: about 3.1%.
BoNT-A LC inh2 = BoNT/A light chain protease inhibitors, primary screen, biochemical, flow cytometry, MLPCN library | Botulinum neurotoxin type A light chain protease (Clostridium botulinum A str. ATCC 3502) | AID 588499, 2011 | inhibition, % at 10 µM | actives 0.17% (n = 360,000) | multiplex microsphere protease substrate cleavage; further: plate controls were buffer without enzyme for full effect and enzyme alone for no effect
SSB-PriA inh = inhibitors of Klebsiella pneumoniae PriA binding to SSB C-terminal tail, primary screen, biochemical, AlphaScreen; AID 1272365, 2023; AlphaScreen SSBct-PriA binding, biotinylated peptide; PriA–SSB C-terminal tail interaction (Klebsiella pneumoniae); actives 0.6% (n = 430,000); inhibition, % at 33 µM; in the data active means inhibition mostly above about 37%, no sharp cut-off; inactive means mostly below about 20%;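 further: plate controls were negative control peptide for no effect and reference peptide for full effect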
Anthrax LF prot = Bacillus anthracis LF protease inhibitors, primary screen, biochemical, multiplex microsphere, MLPCN library; Lethal factor (Bacillus anthracis), P15917; AID 588501, 2011; actives 0.12% (n = 360,000); multiplex microsphere protease cleavage assay; inhibition, % at 10 µM; further: plate controls were buffer without enzyme for full effect and enzyme alone for no effect
Bead autofluor = counter-screen for toxin protease inhibitors: compound fluorescence; compound autofluorescence counterscreen, microsphere flow cytometry; stronger effect = higher value; fluorescence intensity (concentration not given with the values); actives 3.1% (n = 360,000); AID 624483; in the data active means fluorescence intensity above about 16000; inconclusive means no clear call, values can overlap the other calls
BoNT-F LC inh = BoNT/F light chain protease inhibitors, primary screen, biochemical, flow cytometry, MLPCN library; Botulinum neurotoxin type F light chain protease (Clostridium botulinum); Multiplex microsphere protease cleavage assay; inhibition, % at 10 µM; actives 0.22% (n = 360,000); AID 588497, 2011; in the data active means inhibition above about 35%, passing the limit was not always enough; inconclusive means no clear call, values can overlap the other calls; further: plate controls were buffer without enzyme for full effect and enzyme alone for no effect
Starred values were filed as active, the others as inactive; ? = inconclusive; . = no result shown; ! = not active in a repeat. Unless noted, no stated cut-off is given here; in the data, active means inhibition above about 30%; inconclusive means no clear call, values can overlap the other calls; inactive means below that.

SMILES	BoNT-A LC inh2	SSB-PriA inh	Anthrax LF prot	Bead autofluor	BoNT-F LC inh
Cn1cnnc1SCC(=O)Nc1ccc2nc(SCc3cccc4ccccc34)sc2c1	1	5	4	2653	-7
Clc1ccccc1N=c1oc2ccc(Br)cc2cc1-c1nc2ccccc2[nH]1	.	-5	.	.	.
O=C(C[n+]1ccccc1)N/N=C/c1cc(Br)cc(Br)c1O	5	.	-2	3752	19
COc1ccc(NN=C(C(N)=O)C2=NC(C)(C)Cc3ccccc32)cc1	.	78*	.	.	.
O=C(COc1ccc(Cl)cc1Cl)Nc1ccc2c(c1)N(C(=O)c1ccco1)CC2	.	0	.	.	.
Cc1noc(C)c1CN(C(=S)NC1CC2CCC1C2)c1ccccc1 (configuration not stated)	4	-8	-6	4701	42*
NNC(=O)c1nn(-c2ccc(Cl)cc2)ccc1=O	?	0	-2	23538*	-4
Sc1n[nH]c(-c2ccccn2)n1	.	113*	.	.	.
Cc1ccc(S(=O)(=O)N2c3ccccc3CC2C)cc1 (configuration not stated)	-1	-26	-8	3971	-2
CCc1ccc(/C=C(/C#N)C(N)=S)cc1	0	38*!	0	2026	1
Cc1cc(NN=Cc2ccc(O)cc2O)nc(-n2nc(C)cc2C)n1	.	1	.	.	.
c1coc(-c2nn3c(-c4ccco4)nnc3s2)c1	.	-7	.	.	.
CCOC(=O)CSc1nnc(NCC(=O)OC)c(=O)[nH]1	-6	-2	0	21379*	-7
CCCCOC(=O)Nc1ccc2c(C)cc(=O)oc2c1	-1	-14	6	10206	-2
COc1c(C)cc(Br)cc1C(=O)O	0	-23	-5	22363*	-2
CC(C)OCCCn1c(=N)c(C(N)=S)cc2c(=O)n3ccccc3nc21	35*	12	-52	5395	-56
CCOc1ccccc1-n1c(SCC(N)=O)nnc1-c1ccccc1	?	-4	1	16659*	-4
O=C(COc1ccccc1F)N1CCC(Oc2ncccc2Br)CC1	.	4	.	.	.
CN(C)S(=O)(=O)c1c(Cl)cccc1Cl	1	-17	0	23563*	1
CC(C)(C)NC(=O)c1ccc2nccnc2c1	-2	-2	-1	16956*	-2
O=C(CN1C(=O)/C(=C/c2ccccc2)SC1=S)Nc1cccnc1	0	6	-2	2473	-2
CC(=O)NS(=O)(=O)c1ccc(NC(=O)NC2CCCCC2)cc1	0	-4	-2	23046*	-4
CCOC(=O)c1ccccc1NC(=O)COC(=O)CSCC(=O)Nc1cc(C)on1	-3	-8	3	6214	0
CC(C)c1cc(=O)n2c(n1)SCC2CC(=O)NCCC1=CCCCC1 (configuration not stated)	.	7	.	.	.
COc1ccc(C(=O)NCCc2ccc3c(c2)CCCN3C)c(OC)c1	.	62*	.	.	.
SMILES	BoNT-A LC inh2	SSB-PriA inh	Anthrax LF prot	Bead autofluor	BoNT-F LC inh
COC(=O)c1sccc1NC(=O)c1cc(-c2cc(C)ccc2C)nc2ccccc12	3	8	-3	21965*	2
COc1ccc(C(=O)Nn2c(SCC(=O)NC3CCCCC3)nc3ccccc3c2=O)cc1	-1	-11	-1	20612*	-2
COC(=O)c1ccnc(C2=C(O)CCCC2)c1	.	-10	.	.	.
CN1C(=O)c2ccc(N)cc2C1=O	.	-9	.	.	.
COCCn1c(C)cc(C(=O)COC(=O)CCc2ccc(S(=O)(=O)N3CCOCC3)cc2)c1C	?	6	-3	22125*	-2
Cc1ccc(C(=O)Nc2nc3ccc(S(C)(=O)=O)cc3s2)s1	2	-8	-1	21772*	3
S=C(NCCc1ccccc1)N1Cc2cc(-c3ccccc3)ccc2-n2nncc2C1	5	.	12	5567	6
COc1cccc(N2CCN(C3CCCC(C)C3)CC2)c1 (configuration not stated)	-4	-4	-7	24685*	-4
Cc1ccccc1-c1nn[nH]n1	-5	-6	0	21118*	-5
COc1ccc(CCNC(=O)c2cc(-c3cc(Cl)cc(Cl)c3)oc2C)cc1	2	4	-7	21204*	4
COc1ccccc1NC(=O)N(Cc1ccccc1)C1=NCC(C)S1 (configuration not stated)	0	-19	-2	22072*	0
CCn1c(C)cc2c(c1=O)C(c1ccccc1)C(C(=O)OC)=C(N)O2 (configuration not stated)	0	-7	0	23918*	-1

High-throughput results (PubChem)
